# Measured values from the supplement of paper PMC8699584.
# “And” between values parts separate entries of the source, which are not always exact repeats. Equal entries are not always repeated. Structures can show the parent of a compound that is named as a salt. ± gives the standard deviation of the averaged measurements.
# Experiments:
# Molm13 = experiment: cell viability relative to DMSO control (bortezomib = 0%); higher = less growth inhibition; conditions: 10 nM; 72 h
# Outline: (§1)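 Using 384-well plates, a set of 679 approved and investigational compounds was tested once at 10 nM against acute myeloid leukemia cells (1000 cells per well in 50 µL) over 72 h, with the whole screen done in duplicate. Viability readout relied on CellTiter-Glo luminescence measured on an EnVision reader. For each plate, linear regression mapped values between positive-control-treated cells at 0% and DMSO-treated cells at 100%.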
# Mv4-11 = experiment: as above; conditions: 10 nM; 72 h
# Outline: as §1
Compound,cell viability (Molm13),cell viability (Mv4-11)
C[S+]([O-])c1ccc(-c2nc(-c3ccc(F)cc3)c(-c3ccncc3)[nH]2)cc1 (centres undefined),104% and 108% and 110%,110% and 114% and 112%
COC(=O)[C@]12CCC(C)(C)C[C@H]1[C@H]1C(=O)C=C3[C@@]4(C)C=C(C#N)C(=O)C(C)(C)[C@@H]4CC[C@@]3(C)[C@]1(C)CC2 [Bardoxolone Methyl],102 ± 6.8%,104 ± 1.1%
Cc1ccc(NC(=O)c2ccc(CN3CCN(C)CC3)cc2)cc1Nc1nccc(-c2cccnc2)n1 [Imatinib (STI571)],97.6 ± 9.5%,97.2 ± 9.2%
CCCCCCCCCCCCCC#CC(=O)[C@@H]1COC(C)(C)N1C(=O)OC(C)(C)C,108 ± 11%,132 ± 1.6%
CO[C@@H]1[C@H](N(C)C(=O)c2ccccc2)C[C@H]2O[C@]1(C)n1c3ccccc3c3c4c(c5c6ccccc6n2c5c31)C(=O)NC4 [PKC-412(Midostaurin)],95.04 ± 0.94%,89 ± 22%
COc1cc(N2CCC(N3CCN(C)CC3)CC2)ccc1Nc1ncnc(Nc2ccccc2S(=O)(=O)C(C)C)n1,96.5 ± 3.9%,98.6 ± 15%
Nc1cccc(-c2cc3c(Oc4cccc(O)c4)ncnc3[nH]2)c1,101 ± 14%,112 ± 13%
COc1cc2ncnc(Nc3ccccc3)c2cc1OC,97.1 ± 10%,107 ± 12%
CNCCNS(=O)(=O)c1cccc2cnccc12 [H-8 (hydrochloride)],106 ± 12%,108 ± 7.2%
N#CC(=Cc1ccc2[nH]ccc2c1)C(N)=C(C#N)C#N,104 ± 20%,103.5 ± 0.36%
C[C@@H](N)[C@H]1CC[C@H](C(=O)Nc2ccncc2)CC1,93.8% and 107%,100% and 112%
Cc1c(C)c2c(c(C)c1O)CC[C@@](C)(CCC[C@H](C)CCC[C@H](C)CCCC(C)C)O2 [Vitamin E],93.3 ± 1.1%,107 ± 16%
